We go through six molecules from PubChem BioAssay.

The subject of experiment [1] is Human papillomavirus type 1a protein E7 (residues 44-93). The experiment is described as follows: HPV1a E7 fragment binders on microarrays, primary screen, biochemical, small-molecule microarray, residues 44-93, 635 nm fluorescence (AID 1108).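 Note: E7 fragment applied at 1 µg/mL in TBST for 1 h at 4 C; score combines spot fluorescence with its signal to noise ratio.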 The conditions noted are these: small-molecule microarray binding, fluorescence 635 nm; higher = more signal.
Experiment [2] can be described thus: modulators of HCV replicon luciferase signal, primary screen, HCV replication inhibitor project, Huh7 cells, luciferase reporter (AID 1109).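 Note: huh7 hepatoma cells harbouring a luciferase neomycin HCV replicon reporter; luciferase luminescence as measure of HCV replicon replication; test concentration not given here.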 The conditions noted are these: 48 h, higher = more signal.
Experiment [3] deals with Left-right determination factor 2 (Homo sapiens) (UniProt O00292). The experiment is described as follows: LEFTY2 binders on small-molecule microarrays, primary screen, biochemical, small-molecule microarray, 635 nm fluorescence scan (AID 1110). The conditions noted are these: LEFTY2 binding, higher = more signal.
Chain of Left-right determination factor 2 (Homo sapiens) (O00292 whole entry, looked up): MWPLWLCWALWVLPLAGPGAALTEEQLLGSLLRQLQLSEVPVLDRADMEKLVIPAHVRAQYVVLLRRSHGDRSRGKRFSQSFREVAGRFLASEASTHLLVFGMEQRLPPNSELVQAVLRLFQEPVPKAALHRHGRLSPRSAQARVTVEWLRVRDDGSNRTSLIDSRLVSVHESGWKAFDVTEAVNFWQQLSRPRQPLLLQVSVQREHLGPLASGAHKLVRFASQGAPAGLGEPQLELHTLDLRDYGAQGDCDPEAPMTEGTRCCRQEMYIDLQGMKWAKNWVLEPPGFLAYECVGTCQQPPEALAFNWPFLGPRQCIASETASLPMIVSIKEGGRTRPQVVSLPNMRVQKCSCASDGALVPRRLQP
In experiment [4] the target is Calmodulin-1 (Homo sapiens) (UniProt P0DP23). The experiment is described as follows: CALM1 binders on microarrays, EGTA buffer, profiling panel, biochemical, small-molecule microarray, Cy5-labelled CALM1 (AID 1111).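 Note: labelled calmodulin applied in Tris saline Tween buffer holding calcium plus EGTA and DTT.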 The conditions noted are these: Cy5-CALM1 binding fluorescence, higher = more signal.
The target is the same in experiment [5]. The experiment is described as follows: calcium-bound CALM1 binders on microarrays, profiling panel, artefact control for SMM control-protein annotation, biochemical, small-molecule microarray, Cy5-labelled CALM1, plus calcium (AID 1112).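 Note: score merges spot fluorescence with signal to noise from triplicate slides.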 The note with it: Cy5-CALM1 binding fluorescence, higher = more signal.
A short description of experiment [6]: small-molecule microarray binders of probe aWnt5a, primary screen, biochemical, biotinylated probe, 635/667 nm fluorescence (AID 1113).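 Note: score merges 667 nm fluorescence intensity with signal-to-noise per printed feature.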 The note with it: higher = more signal.
A short description of experiment [7]: small-molecule microarray binders of probe aShh, primary screen, biochemical, biotinylated probe, 635/667 nm fluorescence (AID 1114).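 Note: probe is biotin-labelled aShh protein from a stem cell growth factor screen; measures binding of labelled protein to compounds printed on the slide; score merges feature fluorescence at 667 nm with signal-to-noise.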 The note with it: higher = more signal.
Experiment [8] in a line: small-molecule microarray binders of probe aNog, primary screen, biochemical, biotinylated probe, 635/667 nm fluorescence (AID 1115).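 Note: probe is biotinylated aNog protein used at 0.15 µg/mL for 1 h at 4 C; z-score combines 667 nm fluorescence of each spot with its signal to noise.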 The note with it: higher = more signal.
Experiment [9] addresses Torsin-1A-interacting protein 1 (Homo sapiens) (UniProt Q5JTV8). The experiment is described as follows: LAP1 binders from COS7 cell lysate, primary screen, small-molecule microarray, 635/667 nm fluorescence (AID 1116). The note with it: COS7-hLAP1 lysate binding, 635 nm fluorescence, higher = more signal.
The target in experiment [10] is Alpha-bungarotoxin (Bungarus multicinctus) (UniProt P60615). The experiment is described as follows: alpha-bungarotoxin binders on microarray, profiling panel, artefact control for SMM control protein annotation, biochemical, small-molecule microarray, Alexa647 label, 635/667 nm fluorescence (AID 1117). The note with it: alpha-BTX-A647 binding fluorescence, higher = more signal.
Chain of Alpha-bungarotoxin (Bungarus multicinctus) (P60615 whole entry, looked up): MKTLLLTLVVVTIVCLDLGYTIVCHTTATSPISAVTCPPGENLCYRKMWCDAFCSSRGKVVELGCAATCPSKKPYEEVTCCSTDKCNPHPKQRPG

A further experiment deals with Albumin (Bos taurus) (UniProt P02769). The experiment is described as follows: bovine serum albumin binders on microarray, profiling panel, artefact control for SMM control protein annotation, biochemical, small-molecule microarray, Alexa647 label, 635/667 nm fluorescence (AID 1118).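 Note: score merges 667 nm emission intensity and signal-to-noise per printed compound spot.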 The note with it: BSA-A647 binding, fluorescence 635 nm, higher = more signal.
Chain of Albumin (Bos taurus) (P02769 whole entry, looked up): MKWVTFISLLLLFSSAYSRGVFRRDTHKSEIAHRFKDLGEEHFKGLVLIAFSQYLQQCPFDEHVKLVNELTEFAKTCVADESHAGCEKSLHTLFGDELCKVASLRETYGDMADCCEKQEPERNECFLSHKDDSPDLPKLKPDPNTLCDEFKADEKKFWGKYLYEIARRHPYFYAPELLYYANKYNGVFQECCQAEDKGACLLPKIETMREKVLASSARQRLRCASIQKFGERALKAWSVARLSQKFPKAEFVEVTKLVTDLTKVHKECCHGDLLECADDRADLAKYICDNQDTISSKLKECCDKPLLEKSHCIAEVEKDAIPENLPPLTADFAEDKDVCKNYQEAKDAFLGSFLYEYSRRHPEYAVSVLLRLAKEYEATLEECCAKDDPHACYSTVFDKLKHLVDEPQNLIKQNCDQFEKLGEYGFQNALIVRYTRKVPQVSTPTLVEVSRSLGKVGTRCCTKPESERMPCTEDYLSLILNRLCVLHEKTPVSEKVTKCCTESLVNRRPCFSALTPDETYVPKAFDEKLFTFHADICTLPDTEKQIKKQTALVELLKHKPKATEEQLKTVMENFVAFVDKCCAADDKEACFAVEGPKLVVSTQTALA
Experiment [11] is described as follows: small-molecule microarray binders of probe aXIP, primary screen, biochemical, NeuroSMM set, 635/667 nm fluorescence (AID 1119).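 Note: probe is the protein aXip251-270 applied at 1 µg/mL to compound-printed slides; binding of probe to printed compounds measured as 667 nm fluorescence plus signal to noise.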 The note with it: higher = more signal, called active from +8 up or from −8 down.
Experiment [12] in a line: small-molecule binders of probe aNOTCH3, primary screen, biochemical, small-molecule microarray, 635/667 nm fluorescence (AID 1120).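 Note: probe is a biotin-tagged antibody raised against NOTCH3 rather than NOTCH3 protein; score merges spot fluorescence near 667 nm with spot signal to noise.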 The note with it: higher = more signal.
Experiment [13] can be described thus: small-molecule binders of probe aNOTCH2, primary screen, biochemical, small-molecule microarray, 635/667 nm fluorescence (AID 1121).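 Note: score merges feature fluorescence read at 667 nm with its signal to noise.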 The note with it: higher = more signal.
The target in experiment [14] is Carbonic anhydrase 2 (Homo sapiens) (UniProt P00918). The experiment is described as follows: CAII small-molecule binders, profiling panel, biochemical, small-molecule microarray, Alexa647-labelled CAII (AID 1122). The conditions noted are these: CAII-A647 binding fluorescence, higher = more signal.
A short description of experiment [15]: COS7 lysate on small-molecule microarray, probe aHis, 635 nm (AID 1123).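 Note: z-score combines 667nm fluorescence intensity with signal-to-noise per printed compound spot.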 The note with it: COS7 cell lysate, fluorescence, higher = more signal.
The nature of experiment [16]: compound binding in COS7 lysate, probe aLAP1, primary screen, cell lysate, small-molecule microarray (AID 1124).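 Note: lysate comes from COS7 cells expressing LAP1 and is applied at 0.3 µg/mL; score merges spot fluorescence near 667 nm with signal-to-noise over triplicate slides.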 The note with it: probe aLAP1, fluorescence, higher = more signal.
Another experiment relates to Sam68 (KHDRBS1). The experiment is described as follows: Sam68 small-molecule binders, primary screen, biochemical, small-molecule microarray, 635 nm fluorescence (AID 1125).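 Note: score merges 667 nm channel intensity with signal to noise over triplicate slides.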 The conditions noted are these: small-molecule microarray binding, higher = more signal.
Experiment [17] concerns Chordin-like protein 2 (CHRDL2). The experiment is described as follows: CHRDL2 small-molecule binders, primary screen, biochemical, small-molecule microarray, 635 nm fluorescence (AID 1126).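 Note: printed compound slides probed with Chrdl2 protein at 4 µg/mL for 1 h at 4 C; score merges 667 nm emission intensity with signal to noise over three replicate slides.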 The note with it: small-molecule microarray binding, fluorescence 635 nm; higher = more signal.
The target in experiment [18] is Concanavalin-A (Canavalia ensiformis) (UniProt P02866). The experiment is described as follows: ConA small-molecule binders, primary screen, artefact control for SMM control protein annotation, biochemical, small-molecule microarray, Alexa647 label, 635 nm (AID 1127).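 Note: z combines 667 nm emission intensity with signal-to-noise across three replicate slides.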 The note with it: ConA-A647 binding fluorescence, higher = more signal.
Chain of Concanavalin-A (Canavalia ensiformis) (P02866 whole entry, looked up): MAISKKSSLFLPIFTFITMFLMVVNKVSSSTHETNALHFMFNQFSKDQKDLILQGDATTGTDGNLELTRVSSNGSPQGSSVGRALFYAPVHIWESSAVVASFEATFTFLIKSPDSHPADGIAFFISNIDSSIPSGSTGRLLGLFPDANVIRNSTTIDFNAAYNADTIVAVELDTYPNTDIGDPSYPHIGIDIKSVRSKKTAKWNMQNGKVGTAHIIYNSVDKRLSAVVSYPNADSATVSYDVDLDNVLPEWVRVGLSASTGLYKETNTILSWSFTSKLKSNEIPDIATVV

The structures appear in SMILES notation. Active and inactive are the calls of the source.

Chain of Torsin-1A-interacting protein 1 (Homo sapiens) (Q5JTV8 whole entry, looked up): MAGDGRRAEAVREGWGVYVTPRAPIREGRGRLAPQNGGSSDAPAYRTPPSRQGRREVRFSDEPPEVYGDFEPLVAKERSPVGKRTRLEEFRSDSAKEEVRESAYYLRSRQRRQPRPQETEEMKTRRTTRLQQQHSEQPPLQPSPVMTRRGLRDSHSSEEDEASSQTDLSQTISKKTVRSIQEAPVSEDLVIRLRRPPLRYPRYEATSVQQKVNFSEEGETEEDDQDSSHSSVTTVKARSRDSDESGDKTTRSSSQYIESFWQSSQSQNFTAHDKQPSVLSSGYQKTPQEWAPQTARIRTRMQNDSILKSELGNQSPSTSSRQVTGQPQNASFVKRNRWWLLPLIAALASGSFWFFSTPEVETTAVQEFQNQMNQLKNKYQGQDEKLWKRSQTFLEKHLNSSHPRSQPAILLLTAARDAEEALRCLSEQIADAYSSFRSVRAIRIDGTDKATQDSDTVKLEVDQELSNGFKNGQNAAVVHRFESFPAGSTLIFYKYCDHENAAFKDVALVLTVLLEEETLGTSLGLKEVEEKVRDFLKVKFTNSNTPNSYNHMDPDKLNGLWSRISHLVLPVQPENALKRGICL

On to `COCCOC(=O)N1C(=O)[C@@]2(c3ccccc31)[C@H](c1ccc(O)cc1)N1[C@H](c3ccccc3)[C@H](c3ccccc3)OC(=O)[C@H]1[C@@H]2C(N)=O`, for which the composite z-score in experiment [1] is -1.11; in [3], -0.827; in experiment [4], -0.284; in [5] it was -0.0872; in experiment [6], -0.0256; in [7] it was 0.0899. For the same molecule, the composite z-score in experiment [8] was -0.346; in experiment [9], -0.571; in experiment [10], -0.448; with Albumin (Bos taurus) it was 0.436; in experiment [12], -0.27; in experiment [13], -0.114. Further, the composite z-score was 0.711 in experiment [14]; 0.531 in [15]; -0.0821 in experiment [16]; -0.764 in the experiment with Sam68 (KHDRBS1); -1.04 in experiment [17]; 0.035 in [18]. Besides, the z-score in [2] was -0.823. In experiment [11], the composite Z-score was 0.313 (inactive).

In the case of `C/C=C/[C@H](CCn1cc([C@H](O)c2ccccc2)nn1)[Si](C)(C)c1ccc(OC)cc1`, the composite z-score in [1] was -0.0636; in [3] it was -0.915; in experiment [4], -1.41; in [5] it was -1.41; in experiment [6] it was -0.233; in experiment [7] it was -0.0769. The composite z-score in [8] is -0.272; in [9], -0.66; in [10], -0.977; in the experiment with Albumin (Bos taurus) it was -0.7; in experiment [12], -0.359; in [13] it was -0.181. Also, the composite z-score was 0.017 in [14]; -0.092 in experiment [15]; 0.612 in experiment [16]; -0.971 in the experiment with Sam68 (KHDRBS1); -0.4 in experiment [17]; -0.971 in experiment [18]. For the same molecule, in [2], the z-score is -1.78. Besides, the composite Z-score in experiment [11] was -0.0164 (inactive).

Regarding `CCOC(=O)N1C(c2ccc(OCCCO)cc2)=NC(C(=O)OC)N1C(=O)OCC` (stereo not given), the composite z-score is 1.38 in experiment [1]; 0.537 in [3]; 1.25 in experiment [4]; 0.127 in experiment [5]; -0.0685 in experiment [6]; -0.279 in [7]. The composite z-score is 0.0036 in experiment [8]; 0.935 in [9]; 0.439 in [10]; 0.878 with Albumin (Bos taurus); 0.183 in [12]; -0.0326 in experiment [13]. For the same molecule, the composite z-score in experiment [14] is 0.733; in experiment [15] it was 1.73; in experiment [16] it was 0.626; with Sam68 (KHDRBS1), 1.18; in experiment [17] it was -0.105; in experiment [18], 1.09. In addition, in [2], the z-score was -3.72. Besides, the composite Z-score in experiment [11] is -0.363 (inactive).

For `COC(=O)[C@@]1(Cc2ccc(OC)cc2)[C@H]2c3cc(C(=O)N4CCCC4)n(CCc4ccccn4)c3C[C@H]2CN1C(=O)c1ccccc1`, the composite z-score in experiment [1] is -0.091; in [3], -0.694; in experiment [4] it was 1.34; in experiment [5], 0.61; in experiment [6], 0.164; in [7], 1.23. Also, the composite z-score in experiment [8] was 1.22; in [9], 0.432; in experiment [10], 0.329; with Albumin (Bos taurus), 0.348; in experiment [12], 0.268; in [13], 0.0746. Besides, the composite z-score was 0.862 in experiment [14]; 3.52 in [15]; 0.425 in experiment [16]; -0.724 with Sam68 (KHDRBS1); -0.236 in experiment [17]; 0.949 in experiment [18]. The molecule also came in with a z-score in experiment [2] of -0.216. Besides, in experiment [11], the composite Z-score is 0.868 (inactive).

For `O=C1OCC=C[C@H]2OC34C=CCN(c5ccc(Cl)cc5)C(=O)[C@H]3N(CCCO)C(=O)[C@@H]4[C@@H]12` (stereo not given in full), the composite z-score in [1] is -0.0068; in experiment [3], -0.59; in experiment [4], -0.268; in experiment [5], 0.954; in [6] it was -0.15; in [7], -0.0769. The composite z-score is -0.345 in experiment [8]; -0.0862 in [9]; -0.43 in experiment [10]; -1.3 with Albumin (Bos taurus); -0.254 in [12]; -0.164 in [13]. Further, the composite z-score in experiment [14] is 0.96; in experiment [15], 0.446; in experiment [16], -0.0727; in the experiment with Sam68 (KHDRBS1), -0.819; in [17], -1.6; in experiment [18], -0.927. The z-score in experiment [2] was -0.483. Besides, the composite Z-score in experiment [11] was -0.265 (inactive).

With `C=CC[C@@]1(C(N)=O)N=C(c2ccc(OCCCO)cc2)O[C@@H]1c1ccccc1N=[N+]=[N-]`, the composite z-score in experiment [1] is -0.42; in [3] it was 0.362; in experiment [4], -0.151; in [5], -0.471; in [6], 0.0825; in experiment [7], -0.148. Further, the composite z-score stood at 1.1 in experiment [8]; 2.04 in experiment [9]; 0.673 in experiment [10]; 0.225 with Albumin (Bos taurus); 0.116 in experiment [12]; 0.468 in experiment [13]. The composite z-score was determined as 0.555 in experiment [14]; 1.64 in [15]; 1.82 in experiment [16]; 0.934 in the experiment on Sam68 (KHDRBS1); 1.16 in experiment [17]; 0.126 in [18]. In addition, the z-score in experiment [2] amounted to 1.51. In addition, the composite Z-score in experiment [11] was -0.56 (inactive).
